# Experimental data from PubChem BioAssay AID868 (SRMLSC, 2007).
# Screen size: about 190,000 compounds; about 3,500 (1.8%) were called active. What follows is part of a selection rich in actives, with near analogues and random picks from the rest. A number with no mark means an inactive call.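 The calls were made as follows: active = inhibition above a set limit, 3 SD over mean compound inhibition (cut at about 8.4% in these data); inactive = the rest.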
# Experiment: RAM signaling blockers in budding yeast – dse1pr::URA3 reporter, 5-FOA selection, primary screen (AID 868);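 also: 0% = DMSO-only wells with no growth and 100% = 10 µM 1-NA-PP1 full growth; inhibition rescues growth on 5-FOA so higher OD means more RAM inhibition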
# Conditions: S. cerevisiae dse1pr::URA3 reporter, 5-FOA growth OD615, 2 d; at 50 µM; stronger effect = higher value
row,Structure (SMILES),inhibition
1,COc1ccc(NC(=O)N2CCC3(CC2)OCCO3)c(OC)c1,4.37%
2,CCOC(=O)C1SC2(C(F)(F)C(F)F)CC1(O)c1c(c(OC)c3occc3c1OC)O2 (stereo not given),9.36% (active)
3,CC1CCCCN1Cc1cccnc1 (stereo not given),1.23%
4,O=C(Nc1cccc(OC(=O)N2CCCCC2)c1)N1CCOCC1,-1.26%
5,OCC#CC[N+]1(CC#Cc2ccccc2)CCCC1,2.58%
6,Cc1ccc(-c2nn(CCC#N)cc2C(=O)O)cc1C,-0.13%
7,CC1=CC(=Cc2sc3ccccc3[n+]2C)C=C(C)O1,0.13%
8,COC(=O)N1C(c2ccccc2)C1c1ccccc1 (stereo not given),0.12%
9,CC(=O)Nc1ccccc1C(=O)OCC(=O)c1cccc2ccccc12,9.49% (active)
10,Cc1ccc(-c2cc(C(=O)N3CCC4(CC3)OCCO4)no2)cc1,-1.75%
11,O=C(Nc1cccc2ccccc12)N1CCC2(CC1)OCCO2,1.87%
12,CN1CCN(C(=S)SCC(=O)Nc2ccc(Cl)cc2C(=O)c2ccccc2)CC1,-0.25%
13,Cc1ccnc(-n2c(C)cc(/C=C3\C(=O)NC(=S)N(C)C3=O)c2C)c1,1.13%
14,CC(Cc1cccs1)NCc1ccc(Cl)cc1 (stereo not given),1.87%
15,O=C(COC(=O)c1ccccc1)Nc1ccc(Cl)cc1C(=O)c1ccccc1,8.43% (active)
16,C=CCN(CC=C)C(=O)Nc1ccc(OCC)cc1,1.22%
17,NC(=O)Cn1cc(C(=O)c2ccccc2F)c2ccccc21,4.57%
18,O=C(CCNS(=O)(=O)c1ccccc1)Nc1ccc(Cl)cc1C(=O)c1ccccc1,2.12%
19,CN(C)P(=S)(Nc1ccccc1)C(Cl)(Cl)Cl (stereo not given),1.76%
20,O=C(NC(c1ccc(Cl)cc1)P(=O)(Oc1ccccc1)Oc1ccccc1)OCc1ccccc1 (stereo not given),11.3% (active)
